Sampled rows, rich in hits. Any-hit rate of the full collection: about 3.3%.
GAA850 FXN act = frataxin GAA850 promoter activation | HEK293 lucGAA850 FXN promoter luciferase reporter, 24 h; percent of 10 µM SAHA response | activation, % at 6 µM | actives 0.56% (n = 360,000) | AID 540364;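 active = activation above the average of all compounds screened plus 3 SD, cutoff fixed separately per campaign, cut at about 7.5% in these data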;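 note: 0% = DMSO wells and 100% = 10 µM SAHA wells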
Statin myotox sup = protects C2C12 myotubes from simvastatin toxicity | ATP luminescence, 48 h; scaled: DMSO 0, geranylgeraniol control 100 | rescue of ATP level, % at 7.49 µM | actives 0.78% (n = 330,000) | AID 602340;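 active = mean ATP rescue above about 67%, or every replicate alone reaching that limit, limit read from the data, passing the limit was not always enough; inconclusive = no clear call, values can overlap the other calls; inactive = mean under the limit and some replicate under it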;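 note: myotubes were challenged with 10 µM simvastatin during compound exposure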
esBAF inh = SWI/SNF esBAF complex inhibition; reporter increase, % at 12.5 µM; mouse ES cells, Bmi1-luciferase knock-in reporter, 24 h; 100% = twice the neutral-well signal; AID 602393; actives 2% (n = 350,000); in the data active = activation above about 40%; inconclusive = no clear call, values can overlap the other calls;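 note: 0% = median of the plate's neutral control wells and 100% = double that signal; a rise in the Bmi1 reporter signal indicates esBAF inhibition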
MITF TRPM1 HTS = increases MITF-driven TRPM1 promoter luciferase signal | SK-MEL-5 TRPM1-promoter luciferase, 24 h; % of positive control, neutral wells = 0 | activation, % at 12.5 µM | actives 0.75% (n = 300,000) | AID 588334;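 active = mean activation of at least 80% with every replicate also reaching 80%; inconclusive = mean reaches 80% but some replicate falls short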;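 note: 0% = neutral control wells and 100% = parthenolide positive control wells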
Wnt bcat act = Wnt/beta-catenin pathway activation; Wnt/beta-catenin reporter cell assay, activator, plate reader; actives 1.2% (n = 300,000); activation, % at 9.35 µM; in the data active = activation above about 30%, passing the limit was not always enough; inconclusive = no clear call, values can overlap the other calls;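 note: 0% = neutral control wells and 100% = positive control wells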
* = called active by the depositor; ? = inconclusive; . = not tested or not shown.

SMILES	GAA850 FXN act	Statin myotox sup	esBAF inh	MITF TRPM1 HTS	Wnt bcat act
COc1ccc(Nc2oc(-c3ccccc3)nc2C#N)cc1	5	1	47*	61	24
O=C(C[C@H]1CC[C@@H]2[C@H](COC[C@H](O)CN2C(=O)c2ccc(F)cc2)O1)Nc1nccs1	.	9	-7	.	.
O=C(NNC(=S)Nc1ccccc1Cl)c1ccccc1	4	-2	71*	93*	24
CSc1ccccc1OCc1cc(C(=O)N(C)C(C)c2nc(C)cs2)no1 (stereo not given)	3	.	.	4	4
O=C(Nc1ccccc1F)N1C[C@@H]2[C@H](c3ccccc31)[C@H](CO)N2C(=O)c1ccc(F)cc1	.	7	20	.	.
COc1ccccc1NC(=O)c1ccc2c(c1)OCO2	2	-11	14	.	12
CCCN1CCN(CCCNC(=O)C2CCCN(c3nc4ccc(OCC)cc4s3)C2)CC1 (stereo not given)	0	-6	1	41	11
O=C(Nc1ccc(Br)cc1)c1ccccc1Br	3	0	78*	101*	8
CCCN(C)C[C@H]1Oc2ncc(C#Cc3ccccc3OC)cc2C(=O)N([C@H](C)CO)C[C@H]1C	.	10	1	.	.
COCC(=O)Nc1ccc2c(c1)OC[C@H](C)N(Cc1cccnc1)C[C@@H](C)[C@@H](OC)CN(C)C2=O	.	8	-4	.	.
O=[N+]([O-])c1ccccc1N/N=C/c1ccccc1	1	14	44*	.	14
Cc1ccc(OCc2nc(-c3ccc(Cl)cc3)n[nH]2)cc1	2	50	4	15	3
Cc1ccc(S(=O)(=O)N(C)C[C@H]2OCCCC[C@H](C)Oc3ccc(NS(=O)(=O)c4c(C)noc4C)cc3C(=O)N([C@@H](C)CO)C[C@@H]2C)cc1	.	.	-7	.	.
CCN(CC)C(=O)C(=O)N/N=C/c1ccc(Br)cc1	3	89*	2	-3	.
CCCC#Cc1ccc2c(c1)O[C@@H](CN(C)C(=O)C1CC1)[C@H](C)CN([C@H](C)CO)S2(=O)=O	.	5	-1	.	.
Cc1cc(NC(=O)c2cccc(Cl)c2)n[nH]1	3	5	47*	66	29
C[C@@H]1CN([C@H](C)CO)C(=O)c2cc(C#CC3CCCCC3)cnc2O[C@H]1CN(C)S(C)(=O)=O	.	-15	0	.	.
CCNC(=O)C[C@H]1C=C[C@@H](NC(=O)C2CCC2)[C@@H](CO)O1	.	1	-9	.	.
COc1ccc(-c2csc(N(CC3CCCO3)C(=O)c3ccc(C)cc3)n2)cc1 (stereo not given)	-1	4	-34	.	38*
CC(C(=O)NCc1ccccc1)N1C(=O)CN(C)C(=O)c2ccccc21 (stereo not given)	-1	89*	1	-10	.
c1ccc(SCc2nc(-c3cccnc3)no2)cc1	0	2	13	109*	.
O=C(CN(C(=O)Cn1nnc(-c2ccc(F)cc2)n1)c1ccc(F)c(Cl)c1)NCC1CCCO1 (stereo not given)	-1	.	.	9	41*
O=C(/C=C/c1ccc(F)cc1)NCCC1=CCCCC1	4	-17	78*	.	65*
COC(=O)[C@@H]1[C@@H](CO)[C@@H]2Cn3c(ccc(-c4ccccc4OC)c3=O)[C@@H]2N1CC1CCCC1	.	-2	5	.	.
O=C(CSc1ncccn1)c1ccccc1Br	5	-8	41*	61	.
SMILES	GAA850 FXN act	Statin myotox sup	esBAF inh	MITF TRPM1 HTS	Wnt bcat act
COc1ccc(S(=O)(=O)N(C)C[C@@H]2Oc3c(NC(=O)C4CCCCC4)cccc3C(=O)N([C@@H](C)CO)C[C@@H]2C)cc1	.	-39	-4	.	.
COc1ccc(NC(=O)c2cc(-c3ccc(F)cc3C)n[nH]2)cc1OC	2	-7	21	.	6
CCOc1ccc2nc(NC(=O)c3cnccn3)sc2c1	2	-18	49*	56	8
CC(C)Nc1ncnc2c1cnn2-c1ccccc1	3	-5	12	.	53*
CC(CNC(=O)c1ccccc1Cl)c1ccccc1 (stereo not given)	3	-4	48*	66	7
CCN1C(=O)[C@H]2[C@@H](c3ccc(C)cc3)N3C(=O)N(c4cccc(C)c4)C(=O)[C@@]3(Cc3ccccc3)[C@H]2C1=O	-2	2	14	2	-6
COCC(=O)Nc1ccc2c(c1)OC[C@@H](C)N(CCC(F)(F)F)C[C@@H](C)[C@H](OC)CN(C)C2=O	.	0	-2	.	.
COc1ccc(NC(=O)N(C)C[C@H]2Oc3ccc(NC(=O)Cc4ccccc4)cc3CC(=O)N([C@@H](C)CO)C[C@H]2C)cc1	.	13	9	.	.
C[C@@H]1CN([C@@H](C)CO)C(=O)c2cc(C#Cc3ccccn3)cnc2O[C@@H]1CN(C)Cc1ccncc1	.	-14	0	.	.
O=c1c2ccccc2oc2cc(NCCCn3ccnc3)ccc12	5	0	3	?	11
CCCCCc1ccc(-c2cn(CC3CCCCC3)nn2)cc1	2	-1	-2	18	-2
C[C@@H]1CN([C@H](C)CO)C(=O)c2cc(-c3ccccc3)cnc2O[C@@H]1CN(C)C(=O)Cc1cccnc1	.	3	.	.	.
CCNC(=O)C[C@@H]1CC[C@@H]2[C@@H](COc3ccc(NC(=O)Nc4cccc(Cl)c4)cc3C(=O)N2C)O1	.	-13	6	.	.
C/C(=N\Nc1cccc2cccnc12)c1ccc(N)cc1	4	6	64*	16	2
Cc1noc(C)c1S(=O)(=O)N(C)C[C@@H]1OCCCC[C@H](C)Oc2ccc(NS(=O)(=O)c3ccccc3)cc2C(=O)N([C@@H](C)CO)C[C@H]1C	.	.	4	.	.
O=C(O)CCC(=O)Nc1nnc(C(F)(F)F)s1	-1	115*	-5	-6	-2
Cc1cccc(N2C(=O)N3[C@H](c4ccc(Cl)cc4)[C@@H]4C(=O)N(C5CCCCC5)C(=O)[C@@H]4[C@]3(Cc3ccc(Cl)cc3)C2=O)c1	10*	.	.	4	.
C[C@@H]1CN([C@@H](C)CO)C(=O)Cc2cc(NS(C)(=O)=O)ccc2O[C@@H]1CN(C)C(=O)Nc1ccc2c(c1)OCO2	.	-3	9	.	.
COC(=O)C[C@@H]1CC[C@H]2[C@H](COc3ccc(NS(=O)(=O)c4ccccc4F)cc3C(=O)N2C)O1	.	-12	11	.	.
N=c1oc2cc(O)ccc2cc1C(=O)Nc1ccc(Cl)cc1	-1	0	58*	54	47*
O=C(/C=C/c1ccc(Cl)c([N+](=O)[O-])c1)Nc1cccnc1	0	.	53*	20	0
C[C@H](CO)N1C[C@H](C)[C@@H](CN(C)S(=O)(=O)c2ccc(Cl)cc2)Oc2ccc(NS(=O)(=O)c3ccc(Cl)cc3)cc2CC1=O	.	52	9	.	.
O=[N+]([O-])c1ccccc1CSc1nnc2ccccn12	7	4	63*	34	5
CCOC(=O)c1sc(=NC(=O)c2cccs2)n(C)c1C	7	2	25	43	39*
Cc1ccc(Nc2cc(C)c3c(O)cccc3n2)cc1C	4	-16	25	111*	1

Assay outcomes as filed in PubChem.
